Source: PubChem (National Center for Advancing Translational Sciences (NCATS))
MCF10A rerep = DNA re-replication induction in MCF 10a cells; MCF 10A DNA re-replication, Hoechst nuclear intensity, 48 h; AID 624296; Potency, µM (doses to about 46.1 µM), usual class: activators; 2.9% of 350,000 active; note: nearly all actives have a fitted effect of over 50% in size
IL1B secr inh = inflammasome signaling inhibition, IL-1 beta readout | THP-1 LPS/ATP IL-1B secretion, AlphaLISA, 16 h; stronger effect = lower value | activity change, % at 57.5 µM | 4.7% of 360,000 active | AID 743279; in the data active = activity change below about -50%; inconclusive = mostly about -30% to -49%
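THP-1 cells pretreated 1 hr with compounds (up to 57.5 uM final), then stimulated with LPS (250 ng/mL final) plus ATP (1.25 mM final); secreted IL-1B measured by AlphaLISA after 16 hr, decreased signal indicating inhibition.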
KB-V1 MDR tox = kills drug-selected multidrug resistant KB-V1 cells | 3.4% of 400,000 active | Potency, µM (doses to about 46.1 µM), usual class: cytotoxic | KB-V1 MDR cells viability, CellTiter-Glo, 72 h; note: nearly all actives have a fitted effect of over 60% in size
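KB-V1, DMEM (no phenol red) + 10% FBS; cpd pin-transferred, titration series; 72 h, 37 degrees C; CellTiter-Glo, luminescence. Data normalized, curve-fit.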
SW480 rerep = inducers of DNA re-replication in SW480 colon cancer cells; AID 624297; Potency, µM (series often up to 46.1 µM), most hits filed as activators; SW480 DNA re-replication, Hoechst DNA content imaging, 48 h; 1.8% of 340,000 active; note: nearly all actives have a fitted effect of over 55% in size
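250 cells/well; 23 nL cpd via pin tool; 48 hr, 37 C, 5% CO2; Hoechst 40 min; imager read of total nuclear intensity, ex 405/em 500-530 nm.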
KB-3-1 cytotox = kills parental KB-3-1 adenocarcinoma cells. 1.4% of 400,000 active. KB-3-1 viability, CellTiter-Glo ATP luminescence, 72 h. Potency, µM (doses to about 46.1 µM), actives largely listed as cytotoxic; note: nearly all actives have a fitted effect of over 60% in size
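Screening of KB-3-1 cells (DMEM, 10% FBS, phenol-red free) ran from lowest to highest compound concentration; after 72 h at 37 °C viability was read luminescently and curves fitted.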
Numbers stand for hits; [ ] = dose if it differs, or a comment. An excerpt weighted towards active compounds, which were near 9.9% of everything screened. Unless noted, calls come from the whole dose curve; as a rule, active = well fitted curve in the direction sought with a large enough effect; inconclusive = small, poorly fitted or top-dose-only effect, or another doubt; inactive = no such curve, though single readings can be large; an effect the other way counts as inactive or inconclusive.

For CC1=NOC(=O)/C1=C\c1ccc(-c2ccc(Cl)c(C(=O)O)c2)o1 the results were MCF10A rerep inactive, IL1B secr inh inactive, KB-V1 MDR tox inconclusive, SW480 rerep inactive and KB-3-1 cytotox inactive.
Screening COC(=O)C1=CN(c2ccc(C)cc2)C(N)=C(C#N)C1c1ccccc1F (stereo not drawn) returned IL1B secr inh inactive, KB-V1 MDR tox inconclusive and KB-3-1 cytotox inconclusive.
CCCN(CCC)C(=O)c1c2c(nc3ccccc13)C(=O)N(C1CCCCC1)C2 was read as KB-V1 MDR tox inactive and KB-3-1 cytotox inactive.
For COCCCNc1nc2c(-c3cccc(C)c3)nnn2c2ccccc12 the results were MCF10A rerep 13µM, IL1B secr inh inactive, KB-V1 MDR tox inactive, SW480 rerep inactive and KB-3-1 cytotox inactive.
CCn1c(=N)n(CC(=O)c2ccc(Br)s2)c2ccccc21 was read as MCF10A rerep inactive, IL1B secr inh inactive, KB-V1 MDR tox inactive, SW480 rerep inactive and KB-3-1 cytotox inactive.
Screening Cc1ccc(NC(=O)c2ccc(NCCN)c([N+](=O)[O-])c2)cc1 returned MCF10A rerep inactive, IL1B secr inh inactive, KB-V1 MDR tox inactive, SW480 rerep inconclusive and KB-3-1 cytotox inconclusive.
COc1ccc(CCNC(=O)NCc2noc3ccccc23)c(OC)c1 was read as KB-V1 MDR tox inactive and KB-3-1 cytotox inactive.
`COc1ccc(C2C(C#N)=C(N)Oc3cccc(O)c32)cc1` (stereo not drawn) gave MCF10A rerep inconclusive, IL1B secr inh inactive, KB-V1 MDR tox inactive, SW480 rerep inactive and KB-3-1 cytotox inactive.
Screening Cc1ccc(-c2nc(S(=O)(=O)c3ccc(Cl)cc3)c(N3CCCCC3)o2)cc1 returned KB-V1 MDR tox inconclusive and KB-3-1 cytotox inactive.
Cc1onc(-c2ccccc2)c1C(=O)Nc1ccccc1N1CCOCC1 was read as MCF10A rerep inactive, IL1B secr inh inactive, KB-V1 MDR tox 13µM, SW480 rerep inactive and KB-3-1 cytotox inactive.
Screening COc1ccc(Cl)cc1NC(=O)C(C)N1CCN(C/C=C/c2ccccc2)CC1 (stereo not drawn) returned MCF10A rerep inconclusive, IL1B secr inh -59, KB-V1 MDR tox inactive, SW480 rerep inactive and KB-3-1 cytotox inactive.
`Cc1ccc(OCCSc2nc(NC(C)C)nc(NC(C)C)n2)cc1` gave MCF10A rerep 13µM, IL1B secr inh inactive, KB-V1 MDR tox inconclusive, SW480 rerep inactive and KB-3-1 cytotox inactive.
Cc1ccc2nc(NC(=O)c3ccc(S(=O)(=O)N4CCCc5ccccc54)cc3)sc2c1 was read as MCF10A rerep 16.4µM, IL1B secr inh inactive, KB-V1 MDR tox inactive, SW480 rerep inconclusive and KB-3-1 cytotox inactive.
`Cc1cc(C2=NNC(=NCCc3ccccc3)SC2)c(C)n1CC1CCCO1` (stereo not drawn) gave MCF10A rerep inactive, IL1B secr inh -77, KB-V1 MDR tox inactive, SW480 rerep inactive and KB-3-1 cytotox inactive.
CCN(CC(=O)Nc1c(F)cccc1F)C(=O)c1cccn1C was read as IL1B secr inh inactive, KB-V1 MDR tox inactive and KB-3-1 cytotox inactive.
O=C(NC1CCN(S(=O)(=O)c2cccc([N+](=O)[O-])c2)CC1)C1CCCCC1 was read as MCF10A rerep inactive, IL1B secr inh inactive, KB-V1 MDR tox inactive, SW480 rerep inconclusive and KB-3-1 cytotox inactive.
`CN(C)CCNc1ncnc2c1ncn2[C@H]1CN(Cc2ccc3c(c2)OCO3)C[C@@H](CO)O1` gave IL1B secr inh inactive, KB-V1 MDR tox inactive and KB-3-1 cytotox inactive.
`CN(C)CCCN(C(=O)c1ccc2c(c1)CCCC2)c1nc2ccc(F)cc2s1` gave MCF10A rerep inconclusive, KB-V1 MDR tox 4.11µM, SW480 rerep inconclusive and KB-3-1 cytotox inactive.
Screening Cc1ccc(NS(=O)(=O)c2ccc(OCC(N)=O)cc2)cc1 returned MCF10A rerep inactive, IL1B secr inh inactive, KB-V1 MDR tox inactive, SW480 rerep inactive and KB-3-1 cytotox inactive.
O=C(Nc1cc(C(F)(F)F)ccc1-n1cncn1)c1ccc(Br)cc1 was read as MCF10A rerep inactive, IL1B secr inh inconclusive, KB-V1 MDR tox inconclusive, SW480 rerep inactive and KB-3-1 cytotox inactive.
Cc1ccc(NC(=O)C2CCCN(C(=O)c3ccc(Cl)cc3)C2)cc1C (stereo not drawn) was read as MCF10A rerep inactive, IL1B secr inh -71, KB-V1 MDR tox inconclusive, SW480 rerep inactive and KB-3-1 cytotox inconclusive.
For CCN(CC)C(=O)c1sc2c(c1C)c(=O)n(-c1ccc(C)c(C)c1)c(=O)n2Cc1cc(=O)n2ccccc2n1 the results were KB-V1 MDR tox inconclusive and KB-3-1 cytotox inactive.
Cn1c(/C(C#N)=C(\O)c2ccccc2Cl)nc2ccccc21 was read as MCF10A rerep inconclusive, IL1B secr inh inactive, KB-V1 MDR tox inconclusive, SW480 rerep inconclusive and KB-3-1 cytotox inactive.
Cc1cc(C)cc(C(=O)Nn2cnnc2)c1 was read as MCF10A rerep inconclusive, IL1B secr inh inactive, KB-V1 MDR tox inconclusive, SW480 rerep inactive[9.22 µM] and KB-3-1 cytotox inactive.
Cc1cccc(NC(=O)C(=O)NCC(c2ccc3c(c2)OCO3)N2CCOCC2)c1C (stereo not drawn) was read as KB-V1 MDR tox inactive and KB-3-1 cytotox inactive.
For O=C(Cn1cnc2cc([N+](=O)[O-])ccc2c1=O)NCc1ccccc1 the results were MCF10A rerep inactive, IL1B secr inh inactive, KB-V1 MDR tox inactive, SW480 rerep inactive and KB-3-1 cytotox inconclusive.
For COc1ccc(NC(=O)CSCC(=O)N(C)Cc2ccc3c(c2)OCCO3)cc1 the results were MCF10A rerep inactive, IL1B secr inh inactive, KB-V1 MDR tox 15µM, SW480 rerep inactive and KB-3-1 cytotox inactive.
For COc1ccc(-c2nc3ccc(C)cn3c2Cc2ccsc2)cc1OC the results were IL1B secr inh inactive, KB-V1 MDR tox 23.1µM and KB-3-1 cytotox inactive.
Screening CC(=O)Nc1nnc(-c2ccc3c(c2)CCCC3)o1 returned MCF10A rerep inactive, IL1B secr inh inactive, KB-V1 MDR tox inactive, SW480 rerep inactive and KB-3-1 cytotox inactive.
Screening COc1ccccc1NCC(=O)N/N=C/c1c(O)ccc2ccccc12 returned MCF10A rerep inconclusive, IL1B secr inh inactive, KB-V1 MDR tox inactive, SW480 rerep 3.3µM and KB-3-1 cytotox inconclusive.
COC(=O)c1cn(NC(=O)Cc2ccc(Cl)cc2)c(=O)c2ccccc12 was read as MCF10A rerep inconclusive, IL1B secr inh inactive, KB-V1 MDR tox 21µM, SW480 rerep inactive and KB-3-1 cytotox inactive.
Screening O=C(N/N=C/c1ccc([N+](=O)[O-])s1)c1ccccc1Br returned MCF10A rerep inactive, IL1B secr inh -63, KB-V1 MDR tox inconclusive, SW480 rerep 10µM and KB-3-1 cytotox inactive.
For COc1ccc(CCNC(=O)C(=O)N/N=C/c2cccs2)cc1OC the results were MCF10A rerep inactive, IL1B secr inh inactive, KB-V1 MDR tox inactive, SW480 rerep inactive and KB-3-1 cytotox inactive.
